Results reported in PubChem BioAssay (EPA / NIEHS).
Activity calls are given as the source filed them. The calls were made as follows: active = hit-call score of the fitted dose curve at least 0.9, where 1 is the maximum; inactive = score below 0.9.

Key:
[1] = ATG_M_32_CIS: Attagene CIS-FACTORIAL HepG2 Assay for M32 Transcription Factor (Internal Marker) (AID 2282949); conditions: HepG2 Attagene cis-factorial M32 reporter, mRNA; actives raise or lower the signal;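 also: background control marker of the multiplexed CIS panel rather than a real target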
How it was run: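 Using DMSO as baseline, bidirectional curve fits were applied to reporter mRNA signals. These came from transiently transfected HepG2 cells exposed for 24 h, with RNA analysed by RT-PCR, FAM primer extension, HpaI digestion and CE.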

[2] = ATG_M_06_CIS: Attagene CIS-FACTORIAL HepG2 Assay for M06 Transcription Factor (Internal Marker) (AID 2282950); conditions: HepG2 Attagene CIS-FACTORIAL M06 internal marker reporter; actives raise or lower the signal
How it was run: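 Internal background marker within multiplexed cis-reporter HepG2 system. Cells transiently transfected, dosed 24 h; reporter mRNA measured by RT-PCR, HpaI digestion and capillary electrophoresis. Bidirectional fit relative to DMSO.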

[3] = target: Hypoxia-inducible factor 1-alpha (Homo sapiens) (UniProt Q16665); experiment: ATG_HIF1a_CIS: Attagene CIS-FACTORIAL HepG2 Assay for human Hypoxia Inducible Factor 1 (HIF1A) (AID 2282951); conditions: HepG2 Attagene cis-factorial HIF1a reporter transcription; actives raise or lower the signal
Chain of Hypoxia-inducible factor 1-alpha (Homo sapiens) (Q16665 whole entry, looked up): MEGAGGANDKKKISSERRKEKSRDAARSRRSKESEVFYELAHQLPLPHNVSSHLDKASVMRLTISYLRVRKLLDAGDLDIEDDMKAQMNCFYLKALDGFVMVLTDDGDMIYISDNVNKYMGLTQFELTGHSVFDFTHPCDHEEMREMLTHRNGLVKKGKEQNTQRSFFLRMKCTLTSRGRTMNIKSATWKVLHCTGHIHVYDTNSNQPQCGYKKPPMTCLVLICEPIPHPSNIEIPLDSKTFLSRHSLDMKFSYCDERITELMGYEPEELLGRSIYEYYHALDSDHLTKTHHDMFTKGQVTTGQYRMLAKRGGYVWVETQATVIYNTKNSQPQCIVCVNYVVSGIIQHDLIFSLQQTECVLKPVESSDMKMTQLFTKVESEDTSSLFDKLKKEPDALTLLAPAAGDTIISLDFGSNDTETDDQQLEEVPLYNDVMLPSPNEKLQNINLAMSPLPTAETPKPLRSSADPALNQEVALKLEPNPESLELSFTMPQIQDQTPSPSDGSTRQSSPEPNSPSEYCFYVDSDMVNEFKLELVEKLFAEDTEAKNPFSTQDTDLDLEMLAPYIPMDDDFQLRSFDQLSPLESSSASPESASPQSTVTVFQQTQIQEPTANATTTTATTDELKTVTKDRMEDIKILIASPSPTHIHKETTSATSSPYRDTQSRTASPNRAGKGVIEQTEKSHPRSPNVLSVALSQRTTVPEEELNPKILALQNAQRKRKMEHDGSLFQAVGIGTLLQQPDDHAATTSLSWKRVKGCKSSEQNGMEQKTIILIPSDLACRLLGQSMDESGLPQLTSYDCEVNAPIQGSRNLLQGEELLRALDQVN
How it was run: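 Endogenous-TF cis reporter readout, human HepG2 cells, 24 h incubation; mRNA detected via RT-PCR and capillary electrophoresis fluorescence; DMSO-normalised bidirectional fitting.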

[4] = target: Hepatocyte nuclear factor 6 (Homo sapiens) (UniProt Q9UBC0); experiment: ATG_HNF6_CIS: Attagene CIS-FACTORIAL HepG2 Assay for human Hepatocyte Nuclear Factor 6 (HNF6) (AID 2282952); conditions: HepG2 Attagene cis-factorial HNF6 reporter transcription; actives raise or lower the signal
Chain of Hepatocyte nuclear factor 6 (Homo sapiens) (Q9UBC0 whole entry, looked up): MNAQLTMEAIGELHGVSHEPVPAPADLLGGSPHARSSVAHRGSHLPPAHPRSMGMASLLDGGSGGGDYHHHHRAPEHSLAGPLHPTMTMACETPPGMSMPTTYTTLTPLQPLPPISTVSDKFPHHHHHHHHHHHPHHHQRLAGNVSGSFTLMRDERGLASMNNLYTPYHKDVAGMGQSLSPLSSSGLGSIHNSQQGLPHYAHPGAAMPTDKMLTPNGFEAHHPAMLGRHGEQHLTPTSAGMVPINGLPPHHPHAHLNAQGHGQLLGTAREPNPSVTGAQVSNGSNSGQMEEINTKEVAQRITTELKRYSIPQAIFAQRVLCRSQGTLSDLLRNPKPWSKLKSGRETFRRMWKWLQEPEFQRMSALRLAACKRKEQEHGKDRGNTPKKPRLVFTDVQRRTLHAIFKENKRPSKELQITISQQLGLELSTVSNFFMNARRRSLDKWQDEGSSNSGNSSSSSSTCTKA
How it was run: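 Endogenous factor activity read in transiently transfected HepG2 via promoter-regulated reporter transcripts. RNA harvested 24 h post-dosing, reverse-transcribed, PCR-amplified, FAM-labelled, HpaI-digested and resolved by capillary electrophoresis; fitted in both directions against DMSO.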

[5] = target: Heat shock factor protein 1 (Homo sapiens) (UniProt Q00613); experiment: ATG_HSE_CIS: Attagene CIS-FACTORIAL HepG2 Assay for human Heat Shock Transcription Factor 1 (HSE) (AID 2282953); conditions: HepG2 HSE cis-reporter, Attagene RNA transcription; actives raise or lower the signal
Chain of Heat shock factor protein 1 (Homo sapiens) (Q00613 whole entry, looked up): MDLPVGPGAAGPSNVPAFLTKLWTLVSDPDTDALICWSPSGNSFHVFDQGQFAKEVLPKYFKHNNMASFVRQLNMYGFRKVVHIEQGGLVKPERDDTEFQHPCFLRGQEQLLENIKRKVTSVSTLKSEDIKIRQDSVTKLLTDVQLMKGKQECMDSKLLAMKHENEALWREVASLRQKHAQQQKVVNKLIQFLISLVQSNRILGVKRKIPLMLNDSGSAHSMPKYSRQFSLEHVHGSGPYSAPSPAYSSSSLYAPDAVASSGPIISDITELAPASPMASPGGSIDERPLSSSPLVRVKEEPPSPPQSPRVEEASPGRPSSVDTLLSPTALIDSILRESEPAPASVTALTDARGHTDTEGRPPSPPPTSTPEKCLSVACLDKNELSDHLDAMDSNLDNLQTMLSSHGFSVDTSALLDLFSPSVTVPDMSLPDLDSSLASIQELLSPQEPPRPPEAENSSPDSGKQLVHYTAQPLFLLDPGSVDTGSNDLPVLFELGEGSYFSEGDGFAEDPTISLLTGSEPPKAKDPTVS
How it was run: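 HepG2 cells transfected with cis-promoter reporter units sensing endogenous transcription factor activity; reporter mRNA quantified 24 h post-dose by RT-PCR and capillary electrophoresis of 6-FAM-labelled products. Bidirectional fitting against DMSO.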

[6] = ATG_MRE_CIS: Attagene CIS-FACTORIAL HepG2 Assay for human Metal Responsive Element (MRE) (AID 2282954); conditions: HepG2 MRE cis-reporter transcription, Attagene multiplex; actives raise or lower the signal
How it was run: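 RT-PCR/capillary electrophoresis readout of reporter mRNA, 24 h post-dosing, in HepG2 cells transfected with multiplexed cis-regulated reporter constructs. Gain or loss of signal fitted bidirectionally against DMSO baseline.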

[7] = ATG_PPRE_CIS: Attagene CIS-FACTORIAL HepG2 Assay for human Peroxisome Proliferator-activated Response Element (PPRE) (AID 2282958); conditions: HepG2 PPRE cis-element reporter, Attagene transcription factor profiling; actives raise or lower the signal
How it was run: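 After human HepG2 hepatoma cells were transiently transfected with cis-promoter reporter constructs, they were exposed to test chemicals for 24 hours. Reporter RNA was then reverse-transcribed, PCR-amplified, FAM-labeled, HpaI-digested and quantified by capillary electrophoresis.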

[8] = ATG_RORE_CIS: Attagene CIS-FACTORIAL HepG2 Assay for human RAR-related Orphan Receptor Element (RORE) (AID 2282959); conditions: HepG2 Attagene cis-factorial RORE reporter, mRNA; actives raise or lower the signal
How it was run: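 Measured here: transcript induction of a cis-regulated reporter in HepG2 cells transiently transfected via FuGene 6. After 24 h, RNA was processed by RT-PCR and fluorescent capillary electrophoresis; DMSO defined baseline activity.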

[9] = ATG_Sox_CIS: Attagene CIS-FACTORIAL HepG2 Assay for human SRY-box transcription factor (SOX) (AID 2282960); conditions: HepG2 Attagene cis-factorial SOX reporter, mRNA; actives raise or lower the signal
How it was run: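 Using transiently transfected HepG2 cells, reporter transcription driven by cis elements was assessed 24 h after dosing. Signal was fluorescence of capillary-separated RT-PCR products, with DMSO defining baseline activity.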

[10] = target: Transcription factor Sp1 (Homo sapiens) (UniProt P08047); experiment: ATG_Sp1_CIS: Attagene CIS-FACTORIAL HepG2 Assay for human Specificity Protein 1 (Sp1) (AID 2282961); conditions: HepG2 Sp1 cis-reporter transcription, actives raise or lower the signal
Chain of Transcription factor Sp1 (Homo sapiens) (P08047 whole entry, looked up): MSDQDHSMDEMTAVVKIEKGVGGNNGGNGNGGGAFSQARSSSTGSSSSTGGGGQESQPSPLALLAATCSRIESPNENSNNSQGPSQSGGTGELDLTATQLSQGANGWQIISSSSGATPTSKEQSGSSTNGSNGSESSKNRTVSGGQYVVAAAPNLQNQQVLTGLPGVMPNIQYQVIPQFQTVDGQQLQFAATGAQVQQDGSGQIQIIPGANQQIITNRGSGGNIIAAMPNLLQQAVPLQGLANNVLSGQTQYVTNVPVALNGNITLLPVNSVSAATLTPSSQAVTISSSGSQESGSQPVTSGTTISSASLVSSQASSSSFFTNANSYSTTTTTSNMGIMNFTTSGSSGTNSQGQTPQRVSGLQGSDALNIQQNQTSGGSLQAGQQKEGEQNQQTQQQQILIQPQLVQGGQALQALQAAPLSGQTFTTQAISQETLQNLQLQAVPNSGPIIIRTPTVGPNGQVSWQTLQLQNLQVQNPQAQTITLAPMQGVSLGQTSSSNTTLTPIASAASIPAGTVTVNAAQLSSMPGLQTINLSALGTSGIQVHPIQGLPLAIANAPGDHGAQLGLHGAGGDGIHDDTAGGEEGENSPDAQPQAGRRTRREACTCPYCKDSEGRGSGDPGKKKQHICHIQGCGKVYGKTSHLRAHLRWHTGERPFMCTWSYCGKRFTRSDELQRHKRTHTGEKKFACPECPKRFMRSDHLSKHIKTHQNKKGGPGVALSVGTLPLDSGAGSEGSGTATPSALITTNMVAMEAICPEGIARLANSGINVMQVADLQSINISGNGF
How it was run: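 After transient transfection of HepG2 cells with cis-promoter reporter units and 24 h chemical treatment, reporter transcripts were quantified by RT-PCR and capillary electrophoresis fluorescence. Gain- and loss-of-signal fitted against DMSO.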

[11] = ATG_SREBP_CIS: Attagene CIS-FACTORIAL HepG2 Assay for human Sterol Regulatory Element Binding (SREBP) (AID 2282962); conditions: HepG2 Attagene cis-factorial SREBP reporter, mRNA; actives raise or lower the signal
How it was run: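 In this cis-format assay, HepG2 liver cells express reporters controlled by promoter elements responsive to native transcription factors. Exposure lasts 24 h; reporter mRNA fluorescence from capillary electrophoresis gives the signal, fitted bidirectionally against DMSO.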

[12] = target: Signal transducer and activator of transcription 3 (Homo sapiens) (UniProt P40763); experiment: ATG_STAT3_CIS: Attagene CIS-FACTORIAL HepG2 Assay for human Signal Transducer and Activator of Transcription 3 (STAT3) (AID 2282963); conditions: HepG2, Attagene cis-factorial STAT3 reporter transcription; actives raise or lower the signal
Chain of Signal transducer and activator of transcription 3 (Homo sapiens) (P40763 whole entry, looked up, the tested form may be a part): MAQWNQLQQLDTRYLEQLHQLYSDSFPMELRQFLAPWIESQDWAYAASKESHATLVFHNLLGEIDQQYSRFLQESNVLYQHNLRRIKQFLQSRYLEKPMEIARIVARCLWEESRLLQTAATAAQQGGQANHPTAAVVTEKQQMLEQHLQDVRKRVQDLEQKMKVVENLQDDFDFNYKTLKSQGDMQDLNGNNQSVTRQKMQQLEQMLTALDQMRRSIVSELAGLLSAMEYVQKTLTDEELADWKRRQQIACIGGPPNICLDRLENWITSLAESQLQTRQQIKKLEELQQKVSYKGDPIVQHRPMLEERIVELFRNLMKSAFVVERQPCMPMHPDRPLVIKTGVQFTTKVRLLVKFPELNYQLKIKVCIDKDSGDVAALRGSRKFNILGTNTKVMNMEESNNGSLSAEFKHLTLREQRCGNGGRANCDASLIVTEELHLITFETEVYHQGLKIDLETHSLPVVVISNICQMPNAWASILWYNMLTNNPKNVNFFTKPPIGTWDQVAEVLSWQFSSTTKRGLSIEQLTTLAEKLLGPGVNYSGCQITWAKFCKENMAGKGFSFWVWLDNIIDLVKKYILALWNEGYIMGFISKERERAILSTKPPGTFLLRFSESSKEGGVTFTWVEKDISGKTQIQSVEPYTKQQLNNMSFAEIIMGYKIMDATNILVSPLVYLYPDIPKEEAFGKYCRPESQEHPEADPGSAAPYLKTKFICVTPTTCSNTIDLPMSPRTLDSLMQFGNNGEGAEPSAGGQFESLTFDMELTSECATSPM
How it was run: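 Readout: fluorescent reporter mRNA fragments resolved by capillary electrophoresis. Setup: HepG2 transfected with MRTUs reporting endogenous transcription-factor activity, dosed 24 h. Gain or loss of signal fitted bidirectionally against DMSO control.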

[13] = ATG_TA_CIS: Attagene CIS-FACTORIAL HepG2 Assay for human TA Basal Promoter (AID 2282964); conditions: HepG2 Attagene CIS-factorial TA basal promoter reporter; actives raise or lower the signal
How it was run: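 HepG2 cells transiently transfected with multiple reporter units under cis promoter elements, reporting endogenous transcription factor activity; this endpoint tracks the TA basal promoter as background control. Reporter mRNA after 24 h dosing measured by RT-PCR/capillary electrophoresis; bidirectional fits versus DMSO.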

[14] = ATG_TAL_CIS: Attagene CIS-FACTORIAL HepG2 Assay for human TAL Basal Promoter (AID 2282966); conditions: HepG2 Attagene cis-factorial TAL promoter reporter; actives raise or lower the signal;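 also: background control endpoint measuring basal TAL promoter reporter mRNA not a specific factor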
How it was run: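 Background-control endpoint: basal TAL promoter reporter transcripts in transiently transfected HepG2, measured 24 h after dosing. Read-out by RT-PCR with fluorescent primer extension and capillary electrophoresis; gain or loss of signal fitted relative to DMSO.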

[15] = ATG_TGFb_CIS: Attagene CIS-FACTORIAL HepG2 Assay for human Transforming Growth Factor (TGF) (AID 2282967); conditions: HepG2 Attagene CIS TGFb reporter, mRNA transcription; actives raise or lower the signal
How it was run: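 HepG2 cells transiently transfected with cis-promoter-driven multiple reporter units measure endogenous TF activity; reporter mRNA quantified at 24 h by RT-PCR, FAM labeling, HpaI digestion and capillary electrophoresis. Bidirectional fit vs DMSO.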

[16] = ATG_VDRE_CIS: Attagene CIS-FACTORIAL HepG2 Assay for human Vitamin D Receptor Element (VDRE) (AID 2282968); conditions: HepG2 VDRE cis-reporter transcription, actives raise or lower the signal
How it was run: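 Transient MRTU transfection of HepG2, 24 h compound exposure. Readout: reporter transcripts via RT-PCR and capillary electrophoresis, fluorescence. Bidirectional fit vs DMSO.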

[17] = target: Paired box protein Pax-6 (Homo sapiens) (UniProt P26367); experiment: ATG_Pax6_CIS: Attagene CIS-FACTORIAL HepG2 Assay for human Paired Box 6 (PAX6) (AID 2282956); conditions: HepG2 CIS-FACTORIAL PAX6 reporter transcription, RNA readout; actives raise or lower the signal
Chain of Paired box protein Pax-6 (Homo sapiens) (P26367 whole entry, looked up): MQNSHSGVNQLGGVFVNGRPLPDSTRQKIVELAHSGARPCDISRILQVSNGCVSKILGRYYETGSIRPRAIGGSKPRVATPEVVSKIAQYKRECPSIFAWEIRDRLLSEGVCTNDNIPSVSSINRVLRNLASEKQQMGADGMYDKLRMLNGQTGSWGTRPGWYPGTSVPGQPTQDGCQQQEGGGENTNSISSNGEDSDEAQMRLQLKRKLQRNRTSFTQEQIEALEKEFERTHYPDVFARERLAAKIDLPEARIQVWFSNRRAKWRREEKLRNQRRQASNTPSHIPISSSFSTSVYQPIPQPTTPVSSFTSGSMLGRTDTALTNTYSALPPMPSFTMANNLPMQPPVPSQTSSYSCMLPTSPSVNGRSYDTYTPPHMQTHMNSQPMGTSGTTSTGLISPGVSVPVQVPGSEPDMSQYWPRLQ
How it was run: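 DMSO-referenced bidirectional fits of reporter mRNA fluorescence; HepG2 with transient cis-promoter MRTUs, 24 h post-dose, RT-PCR plus capillary electrophoresis detection.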

[18] = ATG_TCF_b_cat_CIS: Attagene CIS-FACTORIAL HepG2 Assay for human T-Cell-Factor with beta-catenin (TCF/b-cat) (AID 2282965); conditions: HepG2 TCF/beta-catenin cis-reporter transcription, actives raise or lower the signal
How it was run: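 HepG2 cells transiently transfected with cis-promoter-driven multiplexed reporter units; reporter mRNA measured 24 h after dosing by RT-PCR, FAM labelling, HpaI digestion and capillary electrophoresis. Bidirectional fitting relative to DMSO baseline.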

[19] = ATG_PBREM_CIS: Attagene CIS-FACTORIAL HepG2 Assay for human Phenobarbital-responsive Enhancer Module (PBREM) (AID 2282955); conditions: HepG2 PBREM cis-reporter, Attagene multiplexed transcription; actives raise or lower the signal
How it was run: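 Readout: reporter mRNA, fluorescent RT-PCR fragments separated by capillary electrophoresis. System: HepG2 transiently transfected with cis-regulated reporter units. Exposure: 24 h. Analysis: bidirectional, DMSO baseline.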

[20] = ATG_PXRE_CIS: Attagene CIS-FACTORIAL HepG2 Assay for human Pregnane X Receptor Element (PXRE) (AID 2282957); conditions: HepG2 Attagene CIS-FACTORIAL PXRE reporter, mRNA; actives raise or lower the signal
How it was run: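 Reporter transcripts under endogenous PXR-responsive cis-regulation quantified from total RNA of transfected HepG2 cells 24 h post-dosing, via RT-PCR with fluorescent primer extension and capillary electrophoresis. Gain or loss of signal fitted against DMSO baseline.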

Measured: AC50

COc1ccc([N+](=O)[O-])cc1O
not listed: [17] | [18] | [19] | [20]
inactive: all other assays above

CC1CC(=O)O1 (stereo not given)
active: [3] 88 µM
not listed: [14] | [19] | [20]
inactive: all other assays above

Cc1ccccc1OP(=O)(Oc1ccccc1C)Oc1ccccc1C
active: [6] 10.8 µM | [10] 71.8 µM | [15] 56.1 µM | [16] 0.533 µM
not listed: [5] | [18] | [20]
inactive: all other assays above

C[CH2][Hg][S]c1ccccc1C(=O)O
active: [4] 4.19 µM | [6] 3.71 µM | [17] 4.42 µM | [20] 5.8 µM | [7] 0.814 µM | [8] 2.97 µM | [9] 2.56 µM | [10] 1.51 µM | [11] 2.66 µM | [18] 6.54 µM | [14] 1.87 µM | [16] 3 µM
inactive: [1] | [2] | [3] | [19] | [12] | [13] | [15]

BrCc1ccc(Br)cc1
not listed: [5] | [14]
inactive: all other assays above

CC(C)(C)c1ccc(CCOc2ncnc3ccccc23)cc1
active: [20] 34.7 µM
not listed: [5] | [7] | [15] | [17]
inactive: all other assays above

CC(C)O.CC(C)O.OCCN(CCO)CCO.OCCN(CCO)CCO.[Ti]
not listed: [5] | [7] | [8] | [16] | [18]
inactive: all other assays above

O=C=Nc1ccc(Cl)cc1
not listed: [5] | [14]
inactive: all other assays above

CCCCN(CCCC)C(=S)S
inactive: [1] | [2] | [8] | [10] | [12] | [13] | [14]
active: [3] 100 µM | [4] 100 µM | [6] 112 µM | [17] 100 µM | [20] 25.1 µM | [9] 50.1 µM | [11] 128 µM | [18] 166 µM | [16] 24.3 µM

O=NN1CCCCCCC1
active: [20] 47.4 µM
not listed: [5] | [7] | [8] | [16] | [17]
inactive: all other assays above

C[N+](C)(C)Cc1ccccc1
not listed: [7] | [8] | [15] | [19]
inactive: all other assays above

COC(=O)Nc1cccc(OC(=O)Nc2cccc(C)c2)c1
not listed: [5] | [16]
inactive: all other assays above

C=CCN=C=S
not listed: [5]
inactive: all other assays above

CCOC(=O)OC1=C(c2cc(C)ccc2C)C(=O)NC12CCC(OC)CC2 (stereo not given)
not listed: [5] | [20]
inactive: all other assays above

CCCCC(CC)COC(=O)Cl (stereo not given)
not listed: [5] | [7] | [8]
inactive: all other assays above
